Screening results as filed in PubChem BioAssay.
A549 viability: Nrf2 qHTS screen for inhibitors: counterscreen for cytotoxicity. AID 504648, 2011. A549 ARE-Fluc cells, CellTiter-Fluor viability, 18-24 h. Potency, µM (doses to about 46 µM), most hits filed as inhibitors. 0.16% of 390,000 active
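A549 ARE-Fluc cells in 5% FBS OPTI-MEM, 5000 cells/well, rested 2 h then exposed to compounds in concentration-response for 18-24 h at 37 °C. Viability by CellTiter-Fluor fluorescence (Ex 405/Em 525) after 30 min; luciferase luminescence (BugLite, 15 min, RT) read afterwards.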
Nrf2 activator: qHTS of Nrf2 Activators; AREc32 ARE-luciferase reporter (MCF7-derived line), luminescence, 24 h; Potency, µM (highest dose often 46.1 µM), actives largely listed as activators; 0.31% of 410,000 active; AID 624171, 2012; further: nearly all actives have a fitted effect of over 65% in size
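Luminescent ARE reporter assay in AREc32_Fluc cells: overnight plating at 37 deg C, 24 hr compound incubation, Steady-Glo added, 30 min RT before reading.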
IDH1 R132H inh: qHTS for Inhibitors of mutant isocitrate dehydrogenase 1 (IDH1): qHTS | AID 602179, 2012 | 0.093% of 390,000 active | IDH1-R132H enzyme, NADPH consumption, diaphorase/resazurin fluorescence | Potency, µM (top dose mostly 76.6 µM), actives largely listed as inhibitors; further: nearly all actives have a fitted effect of over 65% in size
Target sequence (O75874 whole entry R132H, stated change not applied): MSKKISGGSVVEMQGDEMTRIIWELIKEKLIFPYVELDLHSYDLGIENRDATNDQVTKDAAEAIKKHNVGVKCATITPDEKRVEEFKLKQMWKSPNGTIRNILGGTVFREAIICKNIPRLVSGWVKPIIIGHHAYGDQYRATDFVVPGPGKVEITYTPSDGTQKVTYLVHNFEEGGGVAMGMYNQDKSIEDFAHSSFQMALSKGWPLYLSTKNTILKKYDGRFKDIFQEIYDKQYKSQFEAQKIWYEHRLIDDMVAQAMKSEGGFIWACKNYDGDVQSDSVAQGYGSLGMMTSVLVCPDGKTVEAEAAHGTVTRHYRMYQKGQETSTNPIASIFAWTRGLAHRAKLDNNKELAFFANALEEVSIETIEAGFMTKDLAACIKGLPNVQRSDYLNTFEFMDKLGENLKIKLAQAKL
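IDH1-R132H (0.5 ug/mL) preincubated 30 min with compound, then NADPH (0.016 mM) and alpha-KG (2 mM) added; 80 min at RT, pH 7.5. Remaining NADPH coupled via diaphorase/resazurin to fluorescence (540/590 nm); concentration-response curves normalized to no-enzyme control.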
Nrf2 block: Nrf2 qHTS screen for inhibitors | A549 ARE-Fluc reporter, luciferase luminescence, 18-24 h | Potency, µM (highest dose often 46 µM), hits mostly inhibitors | 2.1% of 360,000 active; further: nearly all actives have a fitted effect of over 60% in size
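Quantitative HTS in A549 cells stably bearing an antioxidant response element-firefly luciferase construct. Inhibition of Nrf2-driven transcription was scored by luminescence after 18-24 h of compound exposure at 37 °C.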
ELG1 repair inh: qHTS screen for small molecules that inhibit ELG1-dependent DNA repair in human embryonic kidney (HEK293T) cells expressing luciferase-tagged ELG1; HEK293T ELG1-luciferase reporter, luminescence, 16 h; DNA damage induced by 5-fluorouridine; Potency, µM (doses to about 46.1 µM), most hits filed as inhibitors; 2.3% of 330,000 active; further: nearly all actives have a fitted effect of over 55% in size
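Overnight (16 hr) co-exposure of 2,000 cells/well to 5-fluorouridine and compound at 37 °C preceded detection. Luciferase was quantified via ONE-Glo luminescence; loss of signal denotes inhibition.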
Hits are given with their value; – = inactive; ? = inconclusive; · = no result shown; ! = not active in a repeat; [ ] = remark or other dose. The list is not random: actives were taken first. Their share in the collection is about 3.8%. The call rests on the fitted dose curve; in most records, active means well fitted curve in the direction sought with a large enough effect; inconclusive means small, poorly fitted or top-dose-only effect, or another doubt; inactive means no such curve, though single readings can be large; an effect the other way counts as inactive or inconclusive.

SMILES | A549 viability | Nrf2 activator | IDH1 R132H inh | Nrf2 block | ELG1 repair inh
Cc1ccc(-c2cn3c(n2)sc2cc(C(=O)N4CCCCC4)ccc23)cc1 | – | – | – | – | ·
COc1cc2c(cc1NC(=O)C(C)Sc1ccc(NC(C)=O)cc1)oc1ccccc12 (stereo not drawn) | – | – | – | ? | 16.4µM
COc1ccc(N(C(=O)COc2ccccc2OC)S(=O)(=O)c2ccc(Cl)cc2)cc1 | – | – | – | – | ·
CC(C)c1nnc(NC(=O)c2c(O)c3cccc4c3n(c2=O)CCC4)s1 | ? | – | – | 16µM | ?
c1cc2c(cc1C1=NNC(=NC3CC3)SC1)OCCO2 | – | – | – | 2.3µM | ?
O=C(C1CCC(CNc2nc(=S)[nH]c3ccccc23)CC1)N1CCN(c2ccccn2)CC1 (stereo not drawn) | ? | – | – | 16µM | ?
COc1ccc(C(=O)N/N=C/c2c(CO)cnc(C)c2O)cc1 | – | – | – | ? | 13µM
CCCCC(=O)Nc1cccc(NC(=O)c2cccc(Br)c2)c1 | – | – | – | ? | 7.3µM
CC12C=CC(=O)C=C1CCC1C2C(=O)C[C@@]2(C)C1CCC2(O)C(=O)CO (stereo partly drawn) | – | – | – | ? | ·
CCN(CC)S(=O)(=O)c1ccc(N2CCOCC2)c(NC(=O)c2ccccc2)c1 | – | – | – | – | ?
O=C(O)CN1C(=O)/C(=C/c2ccc(-c3cccc(Cl)c3)o2)SC1=S | – | · | · | – | ·
CC(=O)c1cccc(NC(=O)Nc2ccc3c(c2)N(C)C(=O)CS3)c1 | – | – | – | 13µM | 13µM
CCCCC(=NCCc1c(C)[nH]c2ccc(OC)cc12)C1=C(O)CC(c2ccccc2)CC1=O (stereo not drawn) | ? | – | – | ? | 10µM
COc1cccc(CN(C)C(=O)c2cccc(S(=O)(=O)N3CCN(c4ccc(F)cc4)CC3)c2)c1OC | ? | – | – | 8.2µM | ?
c1ccc(-c2nc(-c3ccncc3)no2)cc1 | – | 11.2µM | – | ? | ·
COc1cccc2c1cc1c(=O)n(CC(=O)NCCCN3CCCCC3)nc(C)n12 | – | – | – | – | ?
CC(C)(C)c1ccc(OCCNC(=S)Nc2ccccc2)cc1 | ? | – | – | 16µM | –
O=C(Nc1ccccn1)c1ccc(S(=O)(=O)N2CCCC2)cc1 | – | – | – | – | ?
Clc1ccc2c(c1)C1OCCC1C(c1ccco1)N2 (stereo not drawn) | – | 5.62µM | – | – | ?
CC1CCc2cc(F)cc3c2N1C(=O)C(C(=O)Nc1cnccn1)C3=O (stereo not drawn) | – | · | · | – | ·
Cc1ccc(/C=N/N2C(=S)SC(C)(C)C2N(O)C(=O)Nc2ccc([N+](=O)[O-])cc2)cc1 (stereo not drawn) | ? | – | – | ? | –
CSc1ccccc1OCc1cc(C(=O)N[C@H]2CCCCNC2=O)no1 | – | – | – | ? | ?
CN(c1ccccc1)S(=O)(=O)c1cccc(NC(=O)C2=NN(c3ccccc3)C(=O)CC2)c1 | – | – | – | 21µM | 7.3µM
O=C(NC(c1ccc(Cl)cc1)c1ccsc1)C1CCN(Cc2ccc(Oc3ccccc3)cc2)CC1 (stereo not drawn) | · | – | · | · | ·
N#Cc1cn(CCOc2ccccc2F)c2ccccc12 | – | – | – | – | ?
SMILES | A549 viability | Nrf2 activator | IDH1 R132H inh | Nrf2 block | ELG1 repair inh
NS(=O)(=O)c1ccc(S(=O)(=O)N2CCN(c3nc(-c4cccs4)nc4ccccc34)CC2)cc1 | – | · | · | ? | ·
CCOc1ccc(S(=O)(=O)Nc2ccc(C(=O)N3CCCC3)cc2)cc1 | – | – | – | – | –
COc1ccc2cc(C(=O)/C=C/c3cc(OC)c(O)c(OC)c3)ccc2c1 | – | ? | – | ? | –
CN(c1ccccc1)S(=O)(=O)c1nnc(NC(=O)c2ccco2)s1 | – | – | – | 7.3µM! | –
COc1cc(C2C(C(C)=O)=C(O)C(=O)N2Cc2ccccc2)ccc1O (stereo not drawn) | – | – | – | – | –
COc1ccc(Nc2nc(N3CCCCC3)nc3ccccc23)c(OC)c1 | ? | – | – | – | 23µM
CCc1ccc(S(=O)(=O)Nc2ccc3[nH]c(=O)sc3c2)cc1 | – | – | – | · | ·
CSC1=N/C(=C\c2ccccc2)C(=O)N1C | – | 11.2µM | – | – | –
COc1ccc2c(c1)C(=O)[C@@H](OC(=O)NCc1ccc3c(c1)OCO3)[C@H](c1ccc(OC)c(Br)c1)O2 | · | · | · | · | 18µM
CC(=O)N/C(=C\c1ccccc1)C(=O)OCc1cccc(S(=O)(=O)N(C)C)c1 | – | – | – | 23.1µM | 7.3µM
Cc1cc(C)n(CCNC(=O)[C@H]2O[C@@H](n3ccc(=O)[nH]c3=O)[C@H](O)[C@@H]2O)n1 | · | – | · | · | ·
CCOC(=O)Nc1cccc(OCC(=O)Nc2ccccc2OC)c1 | – | – | – | ? | ?
COc1cc(CNc2ccc(O)cc2)cc(Br)c1OCc1ccccc1F | 14.6µM | – | – | 5.17µM | ?
CC(C)(C)c1ccc(C(=O)Nc2ccc(NC(=O)c3ccco3)cc2)cc1 | ? | – | – | 9.2µM | –
CCn1cc(C(=O)NCCN(CC(C)C)CC(C)C)c(=O)c2cc(S(=O)(=O)N(C)C3CCCCC3)ccc21 | – | – | – | – | ·
O=c1[nH]c2ccccc2c(O)c1O | – | – | – | – | 3.3µM
S=C1Cc2ccccc2N1 | 16.4µM | – | 36.9µM | 11.6µM | ?
COc1cccc(-c2csc(N3CCN(C(=S)Nc4cccc(Cl)c4)CC3)n2)c1 | – | – | – | 18.4µM | –
CCn1c(C)nc2cc(S(=O)(=O)N3CCCCC3)ccc21 | – | – | – | ? | 18µM
NNc1nc(Nc2ccccc2)nc(Nc2ccccc2)n1 | – | – | – | – | 16µM
COc1cccc(NC(=O)c2cccc(N3C(=O)C4C5C=CC(C5)C4C3=O)c2)c1 (stereo not drawn) | ? | – | – | 18.4µM | ?
O=C(CCNC(=O)c1ccccc1Cl)Nc1cccc(S(=O)(=O)N2CCCCC2)c1 | – | – | – | ? | ?
Cc1ccc2c(c1)c(=O)c(S(=O)(=O)c1ccc(C)c(C)c1)cn2CC(=O)Nc1ccccc1 | – | – | – | – | ·
CCC1=C(OC(=O)N(CC)CC)N2C(=O)OC(=NCC(=O)OC)[C@]2(C)[C@H]2C1=CC[C@H]1C(=O)NC(=O)[C@H]12 | – | – | – | – | –
COc1ccc(CNS(=O)(=O)c2ccc(-n3cnnn3)c(C)c2)cc1 | – | – | – | – | –
CC(=O)c1cc(-c2ccc(F)cc2)n(CCC(=O)Nc2nc3ccc(C)cc3s2)c1C | – | – | – | · | ·
CCC(=O)Nc1ccc(C(=O)OCC(=O)c2ccc(C)c([N+](=O)[O-])c2)cc1 | · | – | – | 7.3µM | –
O=C(O)C(CO)N=Cc1c(O)c2ccccc2oc1=O (stereo not drawn) | ? | – | – | 6.5µM | –
